Test results taken from PubChem BioAssay AID777 (Sanford-Burnham Center for Chemical Genomics, 2007).
The whole screen tested about 96,000 compounds, of which about 19,000 (20%) were called active. Not all results are given here. Values without a mark were called inactive.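 Rule for the calls: active = blocking of liver enzyme CYP2C9 beyond about 50% at 5 µM (limit read from the data); inactive = the rest.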

target: Cytochrome P450 2C9 (Homo sapiens) (UniProt P11712); assay: blockers of cytochrome P450 2C9 activity – biochemical, luminescence, ADME assay, primary screen (AID 777); settings: CYP2C9 Supersomes, luciferin-H conversion, at 5 µM, stronger effect = higher value
Sequence (P11712 whole entry, looked up): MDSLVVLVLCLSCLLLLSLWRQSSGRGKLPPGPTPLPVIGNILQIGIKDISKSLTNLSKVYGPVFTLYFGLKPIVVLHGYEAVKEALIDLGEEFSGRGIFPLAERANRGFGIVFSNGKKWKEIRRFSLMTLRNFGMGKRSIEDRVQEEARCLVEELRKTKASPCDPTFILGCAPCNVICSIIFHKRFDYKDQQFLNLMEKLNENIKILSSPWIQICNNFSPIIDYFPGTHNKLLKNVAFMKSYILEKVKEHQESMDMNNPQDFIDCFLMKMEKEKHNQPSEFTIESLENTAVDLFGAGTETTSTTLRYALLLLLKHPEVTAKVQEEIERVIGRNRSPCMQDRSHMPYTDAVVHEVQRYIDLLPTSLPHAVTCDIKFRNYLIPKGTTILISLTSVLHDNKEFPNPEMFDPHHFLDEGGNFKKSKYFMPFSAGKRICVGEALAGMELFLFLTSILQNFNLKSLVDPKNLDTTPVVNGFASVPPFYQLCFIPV

SMILES | inhibition
Cc1cc(=O)n2c3c(cccc13)CCC2 | -60.9%
Cc1ccc(CN2C(=O)CCC2C(=O)NCCCN2CCCCC2C)cc1 (stereo unspecified) | 0%
O=C1CC(c2ccccc2)C(=O)N1c1cccc(O)c1 (stereo unspecified) | 45%
O=C1CN(C(=O)COC(=O)C2CC(=O)N(Cc3ccco3)C2)c2ccccc2N1 (stereo unspecified) | -13.2%
COc1ccc(CC(=O)n2nc(-c3cccnc3)nc2N)cc1 | 9%
O=C1NC(Nc2nc3ccccc3s2)(C(F)(F)F)C(=O)N1C1CCCCC1 (stereo unspecified) | 85.2% (active)
O=C(CN1CCN(S(=O)(=O)c2ccc3ccccc3c2)CC1)NC(=O)NC1CCCCC1 | -18.3%
O=C1N=C(N2CCOCC2)S/C1=C\C=C/c1ccccc1 | -28.7%
CCOC(=O)Cc1csc(NC(=O)CN(C)S(=O)(=O)c2ccc3c(c2)CCC(=O)N3)n1 | 65.5% (active)
Cc1ccc(NC(=O)COc2ccc(-n3ccnc3)cc2)cc1Cl | 95% (active)
CCOc1ccccc1NC(=O)c1cc(S(=O)(=O)N2CCC3(CC2)OCCO3)ccc1F | 6.8%
CCn1nnc(NC(=O)c2cc(Cl)c(OC)c(Cl)c2)n1 | -1.7%
COCCCNC(=O)c1ccc2c(c1)ncn2-c1ccccc1OC | -38.2%
COc1ccc(C(=O)OCC(=O)NCC2CCCCC2)cc1S(=O)(=O)N1CCCc2ccccc21 | 9.6%
COc1ccc(/C(O)=C2/C(=O)C(=O)N(c3nc(C)c(C)s3)C2c2ccco2)cc1 (stereo unspecified) | 70.5% (active)
O=C(Cn1c(-c2ccccn2)nc2ccccc21)NCCN1CCOCC1 | -10.5%
COc1cccc(-n2cc(C(=O)O)c3ccccc3c2=O)c1 | 0.5%
Cn1c(N)c(C(=O)COC(=O)C23CC4CC(CC(C4)C2)C3)c(=O)n(C)c1=O | 29.6%
Cc1cc(=O)n(C)c(=O)n1CCCNc1ccccc1 | 11.2%
CNC(=O)n1ccc(C(=O)N2CCCCC2)n1 | -19.7%
COc1ccc(-c2nn3c(-c4ccccc4)nnc3s2)cc1OC | 6.9%

SMILES | inhibition
O=C1CSC(c2cccc(F)c2)N1c1ccccc1F (stereo unspecified) | 3%
Cc1cccc(NC(=O)CN2CCCN(S(=O)(=O)c3ccc(Br)s3)CC2)c1 | 11.6%
CCC(C)NC(=O)c1c(N)n(/N=C/c2cccs2)c2nc3ccccc3nc12 (stereo unspecified) | 17.2%
Cc1ccc(-c2nn(-c3ccccc3)cc2CN(Cc2ccccc2)C(=O)CCC(=O)O)o1 | 65.1% (active)
COCCCNC(=O)C1CC(=O)N(CCc2ccccc2)C1 (stereo unspecified) | -3.7%
CCOC(=O)/C(C#N)=C/c1ccc(OCC(=O)Nc2ccccc2)c(OC)c1 | 14.7%
Cc1ccn2cc(C(=O)NC3CCN(Cc4ccccc4)CC3)nc2c1 | 16.4%
CCOC(=O)c1c(CN2CCOCC2)n(-c2ccccc2)c2ccc(O)cc12 | 38.1%
C=CCn1c(COc2cccc3cccnc23)nnc1SCC(=O)OC | -306%
Oc1ccccc1CNc1ncc(Br)cc1Br | -39.9%
Cc1nn(-c2ccccn2)c2c1C(c1ccncc1)C1=C(CC(C)(C)CC1=O)N2 (stereo unspecified) | 79.7% (active)
O=C(Nc1ccccc1-c1nnn(CC(=O)N2CCN(c3ccccc3)CC2)n1)c1cccs1 | 80.1% (active)
c1ccc(CCN2CN=C(Nc3nc4ccccc4o3)NC2)cc1 | 6.5%
CCN1CCN(Cc2c(O)ccc3c(=O)c(-c4ccc(OC)c(OC)c4)c(C(F)(F)F)oc23)CC1 | 8.1%
COc1ccc(Cl)cc1C(=O)Nc1ccc(N(C)C(C)=O)cc1 | -206%
COCCNC(=O)c1snc2ccc(Cl)cc12 | -11.2%
CCOC(=O)c1nnn(-c2nc(OC)nc(N(C)C)n2)c1-c1ccccc1 | 6.1%
Cc1nc(C)c(C(=O)N(c2ccc(C)c(C)c2)C(C(=O)NCc2ccco2)c2ccccc2)s1 (stereo unspecified) | 46.6%
Cc1cc(Br)ccc1NC(=O)C1CCCO1 (stereo unspecified) | -2.8%
O=C(Nc1nnc(SCc2c(Cl)cccc2Cl)s1)C1CCCO1 (stereo unspecified) | -65.7%
Cc1ccc(NC2=NC(c3ccccc3)n3c(nc(C)cc3=O)N2)cc1 (stereo unspecified) | 35.5%

SMILES | inhibition
CC(=O)Oc1ccc(C)cc1N1C(=O)c2ccc(C(=O)O)cc2C1=O | -17.9%
O=C(Nc1cccc(-c2nc3ncccc3o2)c1)c1ccco1 | -2.1%
CC(=O)Nc1ccc(NS(=O)(=O)c2cc(C)sc2C)cc1 | 56.5% (active)
CCC(C)n1c(-c2cc(OC)c(OC)c(OC)c2)nc2nc3ccccc3nc21 (stereo unspecified) | 95.3% (active)
COc1cc(Cl)c(S(=O)(=O)N2CCN(Cc3ccc4c(c3)OCO4)CC2)cc1Cl | 20.7%
CN(NC(=O)c1ccccc1)c1nc2ccccc2nc1C(F)(F)F | 15.5%
COc1ccc(C)cc1NC(=O)c1[nH]c(C)c(C(C)=O)c1C | 34%
CCOC(=O)N1CCN(C(=O)CSc2ccc(Cl)cc2)CC1 | 42.4%
O=C(NCc1ccco1)C1CCCN(S(=O)(=O)c2cnc[nH]2)C1 (stereo unspecified) | 27.3%
CCN(CC)C(=O)C1CCC(C)(C(=O)O)C1(C)C (stereo unspecified) | -7.9%
FC(F)Oc1ccccc1C1CC(c2ccc(Br)s2)Nc2ncnn21 (stereo unspecified) | 91.4% (active)
O=C(NCc1ccccn1)c1cc(-c2ccccc2Cl)on1 | -163%
CS(=O)(=O)c1ccc2nc(NC(=O)CN3CCCCCC3)sc2c1 | 25.1%
CCN(CC)CCN1C(=O)C(=O)/C(=C(/O)c2ccccc2)C1c1ccccc1F (stereo unspecified) | -5.9%
CC(C)c1nc(-c2ccccn2)no1 | 3.9%
O=c1c(-c2ccc3c(c2)OCCO3)c(C(F)(F)F)oc2cc(O)cc(O)c12 | 87.3% (active)
Cc1cc2nc(C)n(CCCNC(=O)Nc3ccccc3)c2cc1C | 44.6%
Cc1noc(C)c1CSc1nc2cc(S(=O)(=O)N3CCOCC3)ccc2o1 | 54% (active)
O=C(Nc1ccn(Cc2ccc(F)cc2)n1)c1ccncc1 | 92.9% (active)
